Reference: the supplement of paper PMC6555819

Assays:
Assay in all cases: PBM binding z-score (relative to random genomic background probes); higher = stronger binding; sequences stand for … in GC…GCGATTGACAGCGTAGAATGAAGG
[1] = system: FXR:RXRa (NR concentration 270 nM, RXRa partner concentration 90 nM)
Summary of the method: (§1)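 Probes were double-stranded and carried 34-nt variable regions with direct-repeat seeds, single-nucleotide variants, half-site ablations and random human genomic background sequences, printed on custom Agilent 4×180K protein-binding microarrays. Arrays were incubated 1 h with ligand-free nuclear receptor dimers in PBS pH 7.4, 2% milk, 0.02% Triton X-100, 1 mM DTT, 0.2 mg/mL BSA and 0.4 mg/ml salmon testes DNA. Antibodies against each partner (one per run) detected binding, and scanned fluorescence was regression-normalized. Binding z-scores use the random background probes as reference.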

[2] = system: LXRa:RXRa (NR concentration 270 nM, RXRa partner concentration 90 nM)
Summary of the method: as §1

[3] = system: LXRa homodimer (NR concentration 270 nM)
Summary of the method: as §1

[4] = system: LXRb:RXRa (NR concentration 270 nM, RXRa partner concentration 90 nM)
Summary of the method: as §1

[5] = system: LXRb homodimer (NR concentration 270 nM)
Summary of the method: as §1

[6] = system: PPARa:RXRa (NR concentration 270 nM, RXRa partner concentration 90 nM)
Summary of the method: as §1

[7] = system: PPARg:RXRa (NR concentration 180 nM, RXRa partner concentration 90 nM)
Summary of the method: as §1

[8] = system: PPARg:RXRa 270nM:90nM, anti-RXR (NR concentration 270 nM, RXRa partner concentration 90 nM)
Summary of the method: as §1

[9] = system: PPARg:RXRa 30nM:10nM, anti-RXR (NR concentration 30 nM, RXRa partner concentration 10 nM)
Summary of the method: as §1

[10] = system: PPARg:RXRa 90nM:30nM, anti-RXR (NR concentration 90 nM, RXRa partner concentration 30 nM)
Summary of the method: as §1

[11] = system: PPARg:RXRa DBDmut IVT, anti-RXR (DBD mutation: RXRa K156A/R161A, NR concentration 270 nM, RXRa partner concentration 90 nM)
Summary of the method: as §1

[12] = system: PPARg:RXRa IVT, anti-PPARg (NR concentration 270 nM, RXRa partner concentration 90 nM)
Summary of the method: as §1

[13] = system: PPARg DBDmut:RXRa IVT, anti-PPARg (DBD mutation: PPARg1 K132A/R137A, NR concentration 270 nM, RXRa partner concentration 90 nM)
Summary of the method: as §1

[14] = system: PPARg DBDmut IVT, anti-PPARg (DBD mutation: PPARg1 K132A/R137A, NR concentration 270 nM)
Summary of the method: as §1

[15] = system: PPARg homodimer (NR concentration 180 nM)
Summary of the method: as §1

[16] = system: PXR:RXRa (NR concentration 270 nM, RXRa partner concentration 90 nM)
Summary of the method: as §1

[17] = system: PXR homodimer (NR concentration 270 nM)
Summary of the method: as §1

[18] = system: RARa:RXR (NR concentration 270 nM, RXRa partner concentration 90 nM)
Summary of the method: as §1

[19] = system: RARa homodimer (NR concentration 270 nM)
Summary of the method: as §1

[20] = system: RARb:RXRa (NR concentration 270 nM, RXRa partner concentration 90 nM)
Summary of the method: as §1

| Sequence | PBM binding z-score [1] | PBM binding z-score [2] | PBM binding z-score [3] | PBM binding z-score [4] | PBM binding z-score [5] | PBM binding z-score [6] | PBM binding z-score [7] | PBM binding z-score [8] | PBM binding z-score [9] | PBM binding z-score [10] | PBM binding z-score [11] | PBM binding z-score [12] | PBM binding z-score [13] | PBM binding z-score [14] | PBM binding z-score [15] | PBM binding z-score [16] | PBM binding z-score [17] | PBM binding z-score [18] | PBM binding z-score [19] | PBM binding z-score [20] |
| --- | --- | --- | --- | --- | --- | --- | --- | --- | --- | --- | --- | --- | --- | --- | --- | --- | --- | --- | --- | --- |
| CCTTACGGGTCAAGGTTATAGCACGGGTGGTACG | 5.23 | 3.73 | 0.318 | 2.98 | 0.019 | 5.02 | 4.65 | 4.69 | 2.06 | 3.64 | 1.93 | 3.57 | 0.0487 | -0.257 | 1.58 | 3.2 | 0.367 | 4.01 | 0.705 | 4.13 |
| CGTCCACGGTCAAGGTCAGTGAAAGAGACTCGAA | 2.73 | 1.71 | -0.21 | 1.6 | -0.801 | 2.61 | 0.677 | 1.15 | -0.28 | 0.438 | 0.397 | 1.53 | -0.802 | -1.07 | 1.28 | 1.69 | 0.177 | 2.2 | 0.0153 | 4.28 |
| AGAACGAGGGCCCGCTGAGTTGATAGCAGAGTAG | -0.807 | -1.1 | -0.871 | -1.53 | -1.19 | -1.78 | -0.00223 | -1.4 | -0.848 | -1.55 | -0.75 | -0.481 | -0.976 | -0.618 | -1.15 | -0.97 | -1.05 | -1.3 | -1.68 | -0.616 |
| TTTACAGGGTCAAAGGCCAGAGTACGAATGTCGA | 6.76 | 5.85 | 2.22 | 4.87 | 1.18 | 6.03 | 8.6 | 7.65 | 6.04 | 7.79 | 3.26 | 5.18 | 1.93 | 1.36 | 1.8 | 4.41 | 0.247 | 6 | 1.16 | 4.52 |
| CGTCCAAGGTCCAAGGTCAGTGAAGAGATGACGG | 1.55 | 1.08 | 0.179 | 1.1 | -0.433 | 2.37 | 1.65 | 2.35 | 0.473 | 1.66 | -0.345 | 0.595 | -0.804 | -0.592 | 1.34 | 1.67 | 0.584 | 2.28 | 0.674 | 3.29 |
| GCTTACGGGTAAAAGGTTATAGCATGAATAGAAT | 1.77 | 2.73 | 0.384 | 2.57 | 0.0166 | 4.81 | 7.24 | 7.67 | 6.08 | 8.3 | 1.1 | 3.12 | 0.792 | 0.799 | 1.62 | 2.36 | 0.623 | 3.75 | 0.86 | 1.98 |
| AGAACGAGGGCACGCTGAGTTGCTAGCAGAGTAG | 0.473 | 0.348 | -0.756 | -0.279 | -1.02 | 2.05 | 1.85 | 1.6 | 0.179 | 0.707 | 4.16 | 3.97 | -0.0983 | -0.499 | -0.0627 | 0.539 | -0.605 | 0.617 | -0.905 | 2.43 |
